Bioassay records deposited in PubChem BioAssay by several laboratories.
This is a sample that favours compounds with a hit; in the whole collection about 3.4% have one here.
hcDAF-12 act: activates DAF-12 receptor from parasite H. contortus; HEK293 hcDAF-12 lit1-tk-luc reporter, luminescence; 0% DMSO, 100% Δ7-dafachronic acid; activation, % at 6.8 µM; actives 1.4% (n = 370,000); AID 652067;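 active = activation above the mean of all tested compounds plus 3 SD, cut at about 5.5% in these data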
APP 5'UTR act: activates APP 5'UTR luciferase reporter; AID 1276; SH-SY5Y APP 5'UTR luciferase reporter, luminescence; zero percent = DMSO vehicle wells; actives 1% (n = 190,000); activation, % at 2 µM;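 active = activation above a set limit, based on mean plus 3 SD of controls, cut at about 140% in these data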
ssDAF-12 act: S. stercoralis DAF-12 activation, primary screen. activation, % at 6.8 µM. HEK293 ssDAF-12/GRIP1 lit1-tk-luc reporter, luminescence; % of 3 µM dafachronic acid response. actives 1% (n = 370,000);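 active = activation above the mean over all tested compounds plus 3 SD, cut at about 0.9% in these data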
NF-kB neuron act: NF-kB expression increase, human neuronal cells; fold change at 12.5 µM; NF-kB reporter expression; active compounds read high; actives 1.6% (n = 190,000); in the data active = fold change above about 3.3
hgDAF-12 ag: activates the H. glycines DAF-12 receptor ligand-binding domain; HEK293 GAL4-hgDAF12 UAS-luciferase reporter, agonist luminescence; normalized to butyrate control; activation, % at 6.8 µM; actives 1.8% (n = 370,000); AID 687014;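 active = activation above a cutoff set at the mean of all screened compounds plus 3 SD, cut at about 10% in these data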
LXR ag: counter-screen for hcDAF-12 agonists: agonists of human LXR-beta; shares compounds with hcDAF-12 act; HEK293 Gal4-LXR tk-luc reporter, luminescence, 24 h; normalized: DMSO 0%, positive control 100%; activation, % at 6.8 µM; 3,400 tested, under 10 active; AID 743027;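 active = mean percent activation of the reporter above a cutoff set as the average over tested compounds plus their standard deviation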
Target sequence (P55055 whole entry, looked up, the tested form may be a part): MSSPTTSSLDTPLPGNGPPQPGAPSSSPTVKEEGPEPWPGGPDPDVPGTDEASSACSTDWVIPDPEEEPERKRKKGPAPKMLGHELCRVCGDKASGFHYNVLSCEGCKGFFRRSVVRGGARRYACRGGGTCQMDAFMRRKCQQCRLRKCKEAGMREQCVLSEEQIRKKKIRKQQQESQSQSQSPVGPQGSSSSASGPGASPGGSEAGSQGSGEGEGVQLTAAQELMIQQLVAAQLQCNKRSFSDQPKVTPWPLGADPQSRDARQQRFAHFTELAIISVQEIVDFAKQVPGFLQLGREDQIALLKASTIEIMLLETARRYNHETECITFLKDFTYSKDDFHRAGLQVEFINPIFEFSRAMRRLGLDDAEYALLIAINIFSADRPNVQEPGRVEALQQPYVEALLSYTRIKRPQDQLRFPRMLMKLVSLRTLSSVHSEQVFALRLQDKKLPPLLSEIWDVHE
hcDAF12 conf: hcDAF-12 agonism, confirmation assay. shares compounds with hcDAF-12 act. HEK293 hcDAF-12 lit1-tk-luc reporter, luminescence; % of Δ7-dafachronic acid response. activation, % at 6.8 µM. actives 61% (n = 3,400). AID 743032;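 active = mean activation across triplicate tests above the threshold derived from the earlier primary screen, cut at about 5.5% in these data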
hgDAF12 ag: hgDAF-12 agonism, confirmation assay | HEK293 GAL4-hgDAF12 luciferase reporter, agonist mode; percent of butyrate response | AID 743050 | actives 80% (n = 3,300) | activation, % at 6.8 µM | shares compounds with hgDAF-12 ag;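 active = mean activation over triplicate wells above the hit cutoff derived from the earlier primary screen, cut at about 11% in these data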
LXRb DAF12 ctr: activates human LXR-beta, counter-screen for DAF-12 agonists; shares compounds with hgDAF-12 ag; HEK293 Gal4-LXR luciferase reporter, 24 h; activation, % at 6.8 µM; 3,300 tested, under 10 active; AID 743051;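 active = mean activation of the triplicate above a set limit carried over from the primary screen, none filed active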
Of the large screens only hits and unclear results are named; the others gave an inactive call (follow-up assays come after a bar, where shown).

COc1ccc(-n2cc3ccc([N+](=O)[O-])cc3n2)cc1	hcDAF-12 act 6.7, hgDAF-12 ag 21 (no result: APP 5'UTR act, NF-kB neuron act) | LXR ag inactive | hcDAF12 conf 7.1 | hgDAF12 ag 19 | LXRb DAF12 ctr inactive
CCOC(=O)N1CCN(C(=O)C[C@H]2C(=O)N(Cc3ccc(OC)cc3)C3=CCCCC[C@@]32C(=O)OC)CC1	none (no result: APP 5'UTR act, NF-kB neuron act)
CC(C)CN1C(=O)C[C@]2(C(=O)N(C)c3ccc(NC(=O)C(C)(C)C)cc32)C1c1ccccc1 (some centres not stated)	none (no result: APP 5'UTR act, NF-kB neuron act)
Cc1ccc(CS(=O)(=O)c2cn(CC(=O)N3CCOCC3)c3ccccc23)cc1	none (no result: APP 5'UTR act, NF-kB neuron act)
CC(C)(C)OC(=O)NCCc1ccccc1/C=C/S(=O)(=O)NC1CCCC1	none (no result: APP 5'UTR act, NF-kB neuron act)
C=CCn1c(COc2ccccc2)nnc1SCc1ccc(C#N)cc1	none
Cc1csc(-c2nc3ccccc3n2C(C(=O)NC(C)(C)C)c2cc3ccccc3o2)c1 (configuration not stated)	hcDAF-12 act 9.4, ssDAF-12 act 1.9, hgDAF-12 ag 16 (no result: APP 5'UTR act, NF-kB neuron act) | LXR ag inactive | hcDAF12 conf 11 | hgDAF12 ag 18 | LXRb DAF12 ctr inactive
CCC[C@H]1[C@@H](OC(=O)NC2CCC2)CC[C@@]23CCCN2C(=O)CCC[C@@H]13	none (no result: APP 5'UTR act, NF-kB neuron act)
CN(CCC#N)c1ccc(/C=C(\C#N)c2ccccn2)cc1	hcDAF-12 act 17, APP 5'UTR act 180, ssDAF-12 act 2.1, hgDAF-12 ag 23 | LXR ag inactive | hcDAF12 conf inactive | hgDAF12 ag 15 | LXRb DAF12 ctr inactive
COc1cccc(-c2nnc(SCC(=O)Nc3ccc(OCc4ccccc4)cc3)n2Cc2ccco2)c1	none (no result: APP 5'UTR act, NF-kB neuron act)
COC(=O)[C@]12C[C@H](CC(=O)N3CCN(C(=O)C4CC4)CC3)C(=O)N(Cc3ccc(Cl)cc3Cl)C1=C[C@H](COCc1ccccc1)O[C@@H]2C	none (no result: APP 5'UTR act, NF-kB neuron act)
Cc1cccc(-c2nc3cc(NC(=O)C4CCCO4)ccc3o2)c1 (configuration not stated)	hcDAF-12 act 8.7, APP 5'UTR act 138, ssDAF-12 act 0.9, NF-kB neuron act 4.7, hgDAF-12 ag 14 | LXR ag inactive | hcDAF12 conf 7.8 | hgDAF12 ag 12 | LXRb DAF12 ctr inactive
Cc1ccccc1-c1nnc(-c2ccccc2)o1	hcDAF-12 act 7.8, APP 5'UTR act 138, NF-kB neuron act 4.2, hgDAF-12 ag 14 | LXR ag inactive | hcDAF12 conf 9.3 | hgDAF12 ag 17 | LXRb DAF12 ctr inactive
c1ccc(-c2ccc(CNc3nc(-c4ccccn4)nnc3-c3ccccc3)cc2)cc1	none (no result: APP 5'UTR act, NF-kB neuron act)
CCCCn1c2ccc(F)cc2c2nnc(SCCN3CCCCC3)nc21	none (no result: APP 5'UTR act, NF-kB neuron act)
Oc1[nH]c2ccccc2c1C=Nc1ccc2c(c1)OCO2	hcDAF-12 act 7.0, APP 5'UTR act 141, NF-kB neuron act 4.9, hgDAF-12 ag 17 | LXR ag inactive | hcDAF12 conf 6.8 | hgDAF12 ag 19 | LXRb DAF12 ctr inactive
O=C1C(=Cc2ccccc2Cl)CCc2ccccc21	hcDAF-12 act 10, hgDAF-12 ag 23 (no result: APP 5'UTR act, NF-kB neuron act) | LXR ag inactive | hcDAF12 conf 5.9 | hgDAF12 ag 16 | LXRb DAF12 ctr inactive
CC(=O)c1cc(-c2cccc(C(C)C)c2)c(=O)n2c1CCC2	none (no result: APP 5'UTR act, NF-kB neuron act)
COc1ccc2oc(C(=O)Nc3nccs3)c(C)c2c1	hcDAF-12 act 8.2, hgDAF-12 ag 18 (no result: APP 5'UTR act, NF-kB neuron act) | LXR ag inactive | hcDAF12 conf 10 | hgDAF12 ag 23 | LXRb DAF12 ctr inactive
COc1ccc([C@H]2Cc3cc(O)cc(O)c3C(=O)O2)cc1O	hcDAF-12 act 14, ssDAF-12 act 2.3, hgDAF-12 ag 18 (no result: APP 5'UTR act, NF-kB neuron act) | LXR ag inactive | hcDAF12 conf 11 | hgDAF12 ag 25 | LXRb DAF12 ctr inactive
CC(C)(C)c1ccc(/C=C/C(=O)Nc2nncs2)cc1	hcDAF-12 act 7.4, APP 5'UTR act 168, hgDAF-12 ag 21 | LXR ag inactive | hcDAF12 conf 6.8 | hgDAF12 ag 12 | LXRb DAF12 ctr inactive
COc1ccccc1C=C1CCc2ccccc2C1=O	hcDAF-12 act 7.2, hgDAF-12 ag 18 (no result: APP 5'UTR act, NF-kB neuron act) | LXR ag inactive | hcDAF12 conf 7.5 | hgDAF12 ag 13 | LXRb DAF12 ctr inactive
CN1C(=O)c2cc(NC(=O)Nc3ccccc3)ccc2OC[C@H]2O[C@@H](CC(=O)N[C@H]3CCN(Cc4ccccc4)C3)CC[C@@H]21	none (no result: APP 5'UTR act, NF-kB neuron act)
CCn1c(C)cc(C=C2C(=O)c3ccccc3C2=O)c1C	hcDAF-12 act 17, APP 5'UTR act 156, ssDAF-12 act 4.4, NF-kB neuron act 3.4, hgDAF-12 ag 18 | LXR ag inactive | hcDAF12 conf 15 | hgDAF12 ag 15 | LXRb DAF12 ctr inactive
CC(=O)Nc1ccc(NC(=O)CSc2nnc(NC(=O)c3ccccc3F)s2)cc1	hcDAF-12 act 7.1, hgDAF-12 ag 17 (no result: APP 5'UTR act, NF-kB neuron act) | LXR ag inactive | hcDAF12 conf 7.2 | hgDAF12 ag 13 | LXRb DAF12 ctr inactive
CC(C)(C)c1ccc(S(=O)(=O)NCC(=O)N2CCN(c3ncccn3)CC2)cc1	none (no result: APP 5'UTR act, NF-kB neuron act)
Cc1cc(C(=O)CSc2n[nH]c(N)n2)c(C)n1-c1cccc(F)c1	none
O=C(/C=C/c1ccc([N+](=O)[O-])cc1)Nc1ncc([N+](=O)[O-])s1	hcDAF-12 act 12, APP 5'UTR act 221, hgDAF-12 ag 27 | LXR ag inactive | hcDAF12 conf 5.8 | hgDAF12 ag inactive | LXRb DAF12 ctr inactive
O=C1C(=O)N(Cc2ccccc2)C(=O)N1CCN1C(=O)c2ccccc2C1=O	none
CCN(C[C@@H]1[C@@H](c2ccccc2)[C@H](CO)N1S(C)(=O)=O)C(=O)C1CCC1	none (no result: APP 5'UTR act, NF-kB neuron act)
Cc1ccc(COc2ccc(/C=N/O)cc2)cc1	hcDAF-12 act 7.8, ssDAF-12 act 1.4, NF-kB neuron act 6.3, hgDAF-12 ag 17 | LXR ag inactive | hcDAF12 conf 7.0 | hgDAF12 ag 17 | LXRb DAF12 ctr inactive
Cc1ccc2nc(-c3ccc(NC(=O)CN4C(=O)c5ccccc5C4=O)cc3)sc2c1	hcDAF-12 act 14, ssDAF-12 act 2.2, hgDAF-12 ag 19 | LXR ag inactive | hcDAF12 conf 8.3 | hgDAF12 ag 16 | LXRb DAF12 ctr inactive
Oc1cccc(/C=C/c2ccc3cccc(O)c3n2)c1	hcDAF-12 act 26, ssDAF-12 act 4.7, hgDAF-12 ag 23 (no result: APP 5'UTR act, NF-kB neuron act) | LXR ag inactive | hcDAF12 conf 21 | hgDAF12 ag 28 | LXRb DAF12 ctr inactive
Cc1ccc(N2C(=NC(=O)c3ccccc3)SC3CS(=O)(=O)CC32)cc1 (configuration not stated)	none (no result: APP 5'UTR act, NF-kB neuron act)
Cc1ccc(/C=C/c2nc3ccccc3c(=O)[nH]2)cc1	hcDAF-12 act 8.7, ssDAF-12 act 1.5, hgDAF-12 ag 16 (no result: APP 5'UTR act, NF-kB neuron act) | LXR ag inactive | hcDAF12 conf 9.4 | hgDAF12 ag 18 | LXRb DAF12 ctr inactive
